# Reference: PubChem BioAssay AID492998 (Southern Research Specialized Biocontainment Screening …, 2010)
# Screen size: about 2,300 compounds; about 550 (24%) were called active. How the calls were made is not given here. These entries were drawn from the full list. Measured potencies and affinities stand elsewhere.
# Assay: Vero E6 cell cytotoxicity, dose response, cytotoxicity control for non-replicating M. tuberculosis project, secondary assay (AID 492998);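 further: 100% = vehicle-treated cells and 0% = background wells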
# Conditions: series mostly up to 20 µM; viability: at the top concentration
row,SMILES,viability
1,C(#CCN1CCOCC1)COCc1ccccc1,110% (inactive)
2,O=c1cc(C(F)(F)F)[nH]c2c(C(F)(F)F)cccc12,96.8% (inactive)
3,O=C(Nc1ncc2c(n1)-c1ccccc1OC2)c1ccc(F)cc1,98.9% (inactive)
4,O=C(Nc1nnc(C2=COCCO2)o1)c1ccc(F)cc1,83.1% (inactive)
5,CCOC(=O)CNCCC(=O)c1ccc(Br)cc1,92.9% (inactive)
6,COc1ccc(S(=O)(=O)NCc2ccc3c(c2)cc(C)n3C)cc1,103% (inactive)
7,COC(=O)COc1ccc(-c2nn(C)c(=O)c3ccccc23)cc1,90.4% (inactive)
8,NC(N)=Nc1nc(-c2ccccc2)c2ccccc2n1,97% (inactive)
9,COC(=O)[C@H](CC(C)C)NC(=O)NCCC1=CCCCC1,87.6% (inactive)
10,O=C(NCc1cccs1)c1cc(-c2ccc(O)cc2)on1,89.1% (inactive)
11,CC1CCN(CCOCCSc2ccc(Cl)cc2)CC1,88.8% (inactive)
12,O=C(CCSc1ccccn1)c1ccccc1,87.2% (inactive)
13,CCOc1ccc(-c2ccc(SCC)nn2)cc1,93.3% (inactive)
14,Nc1c(C(=O)NC2CCCCC2)nsc1C(=O)OCC(=O)NC1CCCCC1,97% (inactive)
15,CCC(C)c1ccc(OCCn2ccnc2)cc1 (centres undefined),83.8% (inactive)
16,O=C(N/N=C/C(Br)=C/c1ccccc1)c1ccncc1,105% (inactive)
17,O=C(N/N=C/C(Br)=C/c1ccccc1)c1cnccn1,88.9% (inactive)
18,O=C(Cc1ccccc1)Nc1ccc(C(=O)NCC2COc3ccccc3O2)cc1 (centres undefined),94.7% (inactive)
19,O=C(NCc1ccc(Cl)cc1)c1n[nH]c([N+](=O)[O-])c1Cl,105% (inactive)
20,CCOc1ccc(NC(=O)COc2ccc3c(c2)OCO3)cc1,100% (inactive)
21,Cc1ccc(C(=O)NCCOc2cccc(C)c2)cc1,101% (inactive)
22,Cc1cccc(OCCCCc2c(C)n[nH]c2C)c1,86.5% (inactive)
23,CC(C)(C)c1ccccc1OCCOCCN1CCCCCC1,75.2% (inactive)
24,Cc1cc(OCc2cc(C(=O)N(C)CCc3cnn(C)c3)no2)cc(C)c1Cl,77.5% (inactive)
25,COc1cccc(COC(=O)c2sc3nc4n(c(=O)c3c2C)CCC4)c1OC,99.9% (inactive)
26,CCOc1ccc(OCCSc2ccc(S(=O)(=O)N3CCN(C)CC3)cn2)cc1,91.8% (inactive)
27,O=C(CCN1CCOCC1)c1ccc(Br)cc1,82.3% (inactive)

row,SMILES,viability
1,Cc1cc(C(=O)N/N=C/C=C/c2ccccc2)c(C)o1,81% (inactive)
2,Nc1ccc2c(c1)oc1ccccc12,98.2% (inactive)
3,CCCc1nnc(-c2ccc(OC)cc2)o1,97% (inactive)
4,Cc1ccc(SCCC(=O)OCC(=O)NCC2CCCCC2)cc1,101% (inactive)
5,NC(=O)CN1CCN(C2CC(=O)N(CCc3ccccc3)C2=O)CC1 (centres undefined),107% (inactive)
6,NNC(=O)COc1cccc(Oc2ccccc2)c1,107% (inactive)
7,CCOC(=O)COc1ccc2c3c(c(=O)oc2c1C)CCC3,92.1% (inactive)
8,O=Cc1coc2ccc3ccccc3c2c1=O,95.9% (inactive)
9,O=C(OCc1ccc([N+](=O)[O-])cc1)c1ccc2ccccc2n1,96.5% (inactive)
10,Cc1cc(C=C2C(=O)N(C)C(=S)N(C)C2=O)c(C)n1-c1cccnc1,113% (inactive)
11,Cc1ccc2nc(C)c3c(c2c1)SCC3,103% (inactive)
12,CCOC(=O)Cc1csc(NC(=O)COc2ccc3c(c2)CCC3)n1,103% (inactive)
13,CCCCCCn1c(=O)c(C(=O)Nc2nnc(C)s2)c(O)c2ccccc21,83.8% (inactive)
14,CCCCn1c(=O)c(C(=O)Nc2nnc(C(C)C)s2)c(O)c2ccccc21,91.5% (inactive)
15,O=C(NC(=S)N1CCN(C/C=C/c2ccccc2)CC1)c1ccco1,113% (inactive)
16,Brc1ccc(-c2ccc(CNCc3ccccn3)o2)cc1,91.8% (inactive)
17,Cc1ccccc1OCCCCc1c(C)n[nH]c1C,81.3% (inactive)
18,O=C(COC(=O)CC12CC3CC(CC(C3)C1)C2)Nc1cccnc1Cl,83.2% (inactive)
19,NC(=O)COc1ccc2cc(-c3ccc(F)cc3)c(=O)oc2c1,86.5% (inactive)
20,COc1ccc(C(=O)Oc2cccc3cccnc23)cc1S(=O)(=O)N1CCOCC1,91% (inactive)
21,O=C(CCN1CCOCC1)c1ccc(Cl)cc1,82.1% (inactive)
22,COc1cc(NC(=O)N2CCOCC2)cc(OC)c1,106% (inactive)
23,O=C(COc1c(Br)cc(Br)c2cccnc12)N1CCCCC1,93.4% (inactive)
24,COc1ccc(/C=N/NC(=O)c2ccncc2)cc1CN1CCOCC1,106% (inactive)
25,Oc1ccc(F)c2cccnc12,98% (inactive)
26,COc1ccc2cc(C(=O)C3CCCN(Cc4ccccn4)C3)ccc2c1 (centres undefined),88.9% (inactive)
27,CCOC(=O)C1(CCc2ccccc2)CCN(Cc2ccccn2)CC1,96.7% (inactive)

row,SMILES,viability
1,Cc1ccc(NC(=O)CO/N=C/c2ccccc2C)c(C)c1,100% (inactive)
2,COC(=O)CCSCc1cn2cc(Cl)ccc2n1,109% (inactive)
3,COc1ccc(-c2nc3ccc(C)cc3c(=O)o2)cc1OC,109% (inactive)
4,CCOC(=O)Cn1c(-c2ccccc2)ccc(C#N)c1=O,97.8% (inactive)
5,COc1ccc(OC(=O)C(C)N2C(=O)c3ccccc3C2=O)cc1 (centres undefined),104% (inactive)
6,O=C(Cc1ccc(Cl)cc1)OCC(=O)c1ccc[nH]1,109% (inactive)
7,O=C(COC(=O)CC1CCCC1)Nc1ccc(Cl)cn1,108% (inactive)
8,NC(=O)COC(=O)c1sc2ccccc2c1Cl,90.3% (inactive)
9,CCOC(=O)c1c(C)n(C)c2ccc(OC(C)C(=O)OC)cc12 (centres undefined),98.4% (inactive)
10,Cc1cc(C(=O)COc2cccc3cccnc23)c(C)n1C,87.9% (inactive)
11,CCOC(=O)COc1ccc(C2CC(C)=NN2c2ccccc2)cc1 (centres undefined),102% (inactive)
12,Cc1ccccc1Cn1cc(NC(=O)c2noc(C(C)C)c2[N+](=O)[O-])cn1,112% (inactive)
13,CCOC(=O)CCCNC(=O)COC(=O)c1cc(Br)c(Br)s1,107% (inactive)
14,O=C(N/N=C\c1ccco1)c1cncc(Br)c1,97.2% (inactive)
15,Cc1nnc(C)n1/N=C/c1cc(Br)cc(Br)c1O,105% (inactive)
16,COC(=O)C1=C(C(=O)OC)C(c2cc(Cl)ccc2O)c2sc(=O)[nH]c2S1 (centres undefined),92.5% (inactive)
17,CSCCC(=O)N1CCCC(CNC(=O)c2ccc(-c3ccccc3)cc2)C1 (centres undefined),97.5% (inactive)
18,CCOc1ccc(-c2ccc(C=O)o2)c([N+](=O)[O-])c1,98.1% (inactive)
19,O=[N+]([O-])c1ccc(Nc2ccccc2)c2nonc12,103% (inactive)
20,O=[N+]([O-])c1cncc([N+](=O)[O-])c1Nc1ccccc1Cl,88.5% (inactive)
21,CCCCc1ccc(NS(=O)(=O)c2c(C)n(C)c(=O)n(C)c2=O)cc1,89.4% (inactive)
22,CCOc1ccc(OCC(=O)OCc2cc(=O)n3cc(Br)ccc3n2)cc1,100% (inactive)
23,O=C(N/N=C/c1cccs1)c1cncc(Br)c1,101% (inactive)
24,O=C(N/N=C\C=C\c1ccco1)c1cncc(Br)c1,97.4% (inactive)
25,COC(=O)C1CC(=O)N(c2ccc(OCc3ccccc3Cl)cc2)C1 (centres undefined),106% (inactive)
